From PubChem BioAssay AID504447 (The Scripps Research Institute Molecular Screening Center, 2011)
Measured potencies and affinities stand elsewhere. The source made the active and inactive calls. The rule behind the calls is not given here.

Molecular target: Peroxisome proliferator-activated receptor gamma (Homo sapiens) (UniProt P37231)
Assay: PPARg transcriptional activation, reporter cells – cell-based, luminescence, assay provider, dose response (AID 504447)

Chain of Peroxisome proliferator-activated receptor gamma (Homo sapiens) (P37231 whole entry, looked up): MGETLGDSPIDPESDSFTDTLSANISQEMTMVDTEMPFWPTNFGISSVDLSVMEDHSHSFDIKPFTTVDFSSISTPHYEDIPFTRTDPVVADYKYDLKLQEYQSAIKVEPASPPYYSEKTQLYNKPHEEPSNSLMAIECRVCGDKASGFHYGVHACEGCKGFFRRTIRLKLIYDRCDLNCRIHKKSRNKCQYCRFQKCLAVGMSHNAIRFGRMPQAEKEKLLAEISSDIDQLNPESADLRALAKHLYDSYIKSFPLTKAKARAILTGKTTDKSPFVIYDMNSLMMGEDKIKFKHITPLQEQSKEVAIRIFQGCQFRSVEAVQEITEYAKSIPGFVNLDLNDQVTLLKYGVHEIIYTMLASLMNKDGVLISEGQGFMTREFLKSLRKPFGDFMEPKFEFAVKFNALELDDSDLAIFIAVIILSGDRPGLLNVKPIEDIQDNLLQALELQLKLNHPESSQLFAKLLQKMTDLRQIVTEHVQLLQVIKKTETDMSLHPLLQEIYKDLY

SMILES | outcome
O=C(NC(Cc1ccccc1)C(=O)N1CCN(c2ccccc2O)CC1)c1ccccc1 (configuration not stated) | inactive
CCOc1cc(N2CCOCC2)c(OCC)cc1NC(=O)c1ccc2ccccc2n1 | inactive
O=c1c2cn(Cc3ccc(F)cc3)c3ccc(F)cc3c-2nn1Cc1ccc(F)cc1 | inactive
CCOc1ccc(CN2CCN(Cc3cccc4nonc34)CC2CCO)cc1 (configuration not stated) | inactive
Cc1c(-n2cc(C(=O)c3cc(F)ccc3O)cc(C#N)c2=O)c(=O)n(-c2ccccc2)n1C | inactive
Cc1ccc2nc(N3C(=O)C(O)=C(C(=O)c4ccco4)C3c3ccc(O)cc3)sc2c1 (configuration not stated) | inactive
COc1ccc(S(=O)(=O)N2CCCCC2)cc1NC(=O)C1CSC2(C)CCC(=O)N12 (configuration not stated) | inactive
